This is a sample that favours compounds with a hit; in the whole collection about 4% have one here.
GRP78 ERSR act – qHTS for Inducers of the Endoplasmic Reticulum Stress Response (ERSR) in Human Glioma: qHTS | U87-MG GRP78 promoter luciferase reporter, 16 h | AID 602332, 2012 | Potency, µM, for the others: at the highest dose activation, usual class: activators | actives 0.02% (n = 420,000); active = well fitted activation curve with a large enough effect; also: potency is read from the fitted curve at half-maximal effect; series mostly up to about 76 µM; % of control where 0% means no effect; nearly all actives have a fitted effect of over 35% in size
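ERSR induction read as luciferase luminescence (Bright-Glo, 10 min at room temperature) in stably transfected human U87-MG glioma cells exposed to compounds for 16 h, using GRP78 as sensor.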
D1 PAM – Potentiators of Human D1 Dopamine Receptor: qHTS; potentiation, % at 10 µM; actives 0.036% (n = 360,000); AID 504651, 2011; HEK293 TREx D1 cells, calcium flux, dopamine EC20 potentiation; in the data active = potentiation above about 30%; also: 0% is about no effect
Target sequence (P21728 whole entry, looked up): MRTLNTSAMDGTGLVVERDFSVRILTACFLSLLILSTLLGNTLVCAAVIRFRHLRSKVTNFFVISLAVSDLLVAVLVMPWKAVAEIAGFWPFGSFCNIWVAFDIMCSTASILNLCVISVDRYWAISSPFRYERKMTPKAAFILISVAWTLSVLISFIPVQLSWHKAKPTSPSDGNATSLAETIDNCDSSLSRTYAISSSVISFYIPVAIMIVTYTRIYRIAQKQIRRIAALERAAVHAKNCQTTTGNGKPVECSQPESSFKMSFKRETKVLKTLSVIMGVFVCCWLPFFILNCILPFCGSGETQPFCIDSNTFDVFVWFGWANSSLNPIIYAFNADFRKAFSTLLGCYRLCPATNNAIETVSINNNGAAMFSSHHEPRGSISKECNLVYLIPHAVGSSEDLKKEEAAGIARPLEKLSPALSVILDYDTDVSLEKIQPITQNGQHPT
D1 antag – Antagonist of Human D 1 Dopamine Receptor: qHTS. actives 3.2% (n = 360,000). HEK293 TREx D1 cells, calcium flux, dopamine EC80; active compounds read low. AID 504652, 2011. D(1A) dopamine receptor (Homo sapiens), P21728. activity change, negative = inhibition, % at 10 µM; in the data active = activity change below about -30%; also: % is scaled to controls: 0 for no effect and ±100 for the full control effect
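Inducible Hek293 Trex D1 cells (tetracycline, overnight, 30 C). Calcium dye 30–90 min RT. Antagonist mode: EC80 dopamine added after 180 s compound read.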
TRHR enhancer – qHTS for Small Molecule Agonists and Allosteric Enhancers of Human TRH Receptor: Primary Screen for Enhancers; Thyrotropin-releasing hormone receptor (Homo sapiens), P34981; TRHR cells, fluo-8 calcium fluorescence, EC20 TRH enhancement; enhancement, % at 2 µM; actives 0.66% (n = 360,000); AID 493056, 2011; in the data active = enhancement above about 30%; also: 0% is about no effect
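Enhancer read-out: after compound pinning and an initial kinetic agonist-mode read, an EC20 of TRH (10 nM final) was injected and fluo-8 calcium signal (Ex 480/Em 530) followed at 1 s/cycle for 100 cycles in TRHR-expressing cells.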
D1 ag – Allosteric Agonists of the Human D1 Dopamine Receptor: qHTS. D(1A) dopamine receptor (Homo sapiens), P21728. HEK293 T-REx D1 cells, calcium flux, agonist mode. activation, % at 2 µM. actives 1% (n = 360,000); also: 0% is about no effect
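Tetracycline-induced HEK293 TREx D1 cells, force-coupled to calcium signalling, were dye-loaded with a no-wash calcium kit. Compound was pin-added after a 10 s baseline. Fluorescence was read kinetically at 1 cycle/s for 180 s, with calcium rises flagged as agonism.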
TRHR agonist – qHTS for Small Molecule Agonists and Allosteric Enhancers of Human TRH Receptor: Primary Screen for Agonists; Thyrotropin-releasing hormone receptor (Homo sapiens), P34981; TRHR cells, calcium flux fluo-8, FDSS agonist mode; activation, % at 2 µM; actives 0.18% (n = 360,000); AID 493084, 2011; also: 0% is about no effect
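Fluo-8-loaded TRHR cells; 10 s baseline, compound added, kinetic Ca2+ fluorescence read 1/s, agonist mode.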
The depositor's hits bear a star. Rule as the data show it, unless noted: active = activation above about 30%; inactive = the rest.

For COc1ccc(CNc2ncc(-c3ccccc3)n2C)c(OC)c1OC the results were GRP78 ERSR act -4.6%, D1 PAM -2.4, D1 antag -30.2*, TRHR enhancer 3.0, D1 ag 2.7 and TRHR agonist -1.1.
`CCN(CC)C1CCN(C(=O)c2cnn(-c3nccc(-c4ccccc4OC)n3)c2-c2ccco2)C1` (stereo unspecified) gave GRP78 ERSR act -5.2%.
Screening COc1ccc(CCN(C)C2CCCN(S(=O)(=O)c3ccccc3F)C2)cc1OC (stereo unspecified) returned GRP78 ERSR act -0.8%, D1 PAM -4.7, D1 antag -31.8*, TRHR enhancer 0.5, D1 ag 3.0 and TRHR agonist -0.2.
Screening Cc1nn(C)c(Cl)c1CN1CCCC(CO)(Cc2cccc(Cl)c2)C1 (stereo unspecified) returned GRP78 ERSR act -4.6%, D1 PAM -4.5, D1 antag -33.5*, TRHR enhancer 6.6, D1 ag 10.5 and TRHR agonist -3.3.
For Cc1ccccc1NC(=O)CSc1c(C(C)C)cnc2c1c(=O)n(C)c(=O)n2C the results were GRP78 ERSR act -3.5%, D1 PAM 2.7, D1 antag 12.4, TRHR enhancer -5.3, D1 ag 1.0 and TRHR agonist -0.4.
For CN1CCN(CC(=O)N2c3ccccc3Sc3ccccc32)CC1 the results were GRP78 ERSR act -3.0%, D1 PAM -11.3, D1 antag -3.4, TRHR enhancer 5.0, D1 ag 5.0 and TRHR agonist 1.1.
`CCOc1cc(CNCc2ccccc2)ccc1OCc1ccc(Cl)cc1` gave GRP78 ERSR act -2.6%, D1 PAM 3.0, D1 antag -19.5, TRHR enhancer 11.8, D1 ag 34.5* and TRHR agonist 3.6.
Screening c1ccc(N2CCN(c3ncnc4[nH]ncc34)CC2)cc1 returned GRP78 ERSR act 2.5%, D1 PAM -1.6, D1 antag -34.6*, TRHR enhancer 0.4, D1 ag 2.5 and TRHR agonist -0.3.
For Cc1ccc(N2C(=O)N(CC(=O)N(C)Cc3ccccc3)C(=O)C2C)cc1 (stereo unspecified) the results were GRP78 ERSR act -2.5%, D1 PAM -1.4, D1 antag -55.0*, TRHR enhancer 11.3, D1 ag 38.7* and TRHR agonist -0.3.
COCC1CCCN(Cc2ccc3c(c2)CN(C(=O)c2cnn(C(C)C)c2)CCO3)C1 (stereo unspecified) was read as GRP78 ERSR act -2.2%.
For Cc1ccc(S(=O)(=O)NCC(=O)OCCOc2cccc(Cl)c2)cc1 the results were GRP78 ERSR act -2.2%, D1 PAM 39.9*, D1 antag -4.7, TRHR enhancer 4.1, D1 ag 4.0 and TRHR agonist 0.7.
`CC(C)(C)c1ccc(-n2ncc3c2CCCC3NC(=O)C2=NNC(=O)CC2)cc1` (stereo unspecified) gave GRP78 ERSR act -4.6%, D1 PAM -1.6, D1 antag 14.5, TRHR enhancer 1.8, D1 ag 4.5 and TRHR agonist -0.6.
COC(=O)c1ccccc1NC(=O)C1CCCC1 was read as GRP78 ERSR act -3.8%, D1 PAM -2.5, D1 antag -22.4, TRHR enhancer 2.3, D1 ag 3.4 and TRHR agonist -1.1.
For O[C@@H]1[C@@H](O)C=C2CCN3Cc4cc5c(cc4[C@H]1C23)OCO5 (stereo partly specified) the results were GRP78 ERSR act -4.7%, D1 PAM -3.5, D1 antag -11.0, TRHR enhancer 3.4, D1 ag -0.2 and TRHR agonist -1.7.
`COCCCNC(=S)N1CCN(c2nc(-c3ccc(F)cc3)cs2)CC1` gave GRP78 ERSR act 4.7%, D1 PAM 10.1, D1 antag -4.4, TRHR enhancer -0.3, D1 ag 8.5 and TRHR agonist -0.7.
Screening O=[N+]([O-])c1c(NCCCO)cc(Sc2ccc(Cl)cc2)c2nonc12 returned GRP78 ERSR act 17.2%, D1 PAM -4.3, D1 antag -40.0*, TRHR enhancer 1.8, D1 ag 2.5 and TRHR agonist -0.7.
`Cc1ccccc1OCC(O)CN1CCC(C)CC1` (stereo unspecified) gave GRP78 ERSR act -3.7%, D1 PAM -9.8, D1 antag -5.0, TRHR enhancer 6.4, D1 ag 3.1 and TRHR agonist 0.3.
Clc1cccc(Nc2ncnc3c2cnn3-c2ccccc2)c1 was read as GRP78 ERSR act 1.7%, D1 PAM -15.3, D1 antag -55.2*, TRHR enhancer 5.7, D1 ag 6.1 and TRHR agonist -1.1.
CCCn1c(N)c(N2CCCCC2)c(=O)n(CC(=O)Nc2ccc(OC(F)(F)F)cc2)c1=O was read as GRP78 ERSR act -3.5%, D1 PAM 3.5, D1 antag -30.0*, TRHR enhancer 12.8, D1 ag 0.2 and TRHR agonist 0.5.
`NS(=O)(=O)c1ccc(S(=O)(=O)N(CCc2ccccc2)Cc2ccccn2)cc1` gave GRP78 ERSR act -3.5%, D1 PAM -8.4, D1 antag -10.1, TRHR enhancer -3.2, D1 ag -0.4 and TRHR agonist -0.4.
Screening COc1ccccc1C(=O)NNC(=S)NC(=O)c1ccco1 returned GRP78 ERSR act -2.6%, D1 PAM -1.1, D1 antag -7.3, TRHR enhancer 1.2, D1 ag 50.4* and TRHR agonist 5.6.
CSc1ccc(C2NC(=O)c3c(sc4c3CCN(C)C4)N2)cc1 (stereo unspecified) was read as GRP78 ERSR act -0.2%, D1 antag 7.3, TRHR enhancer -0.2, D1 ag 33.9* and TRHR agonist -1.0.
CNc1c(NS(=O)(=O)c2ccc3c(c2)CCCC3)c(=O)oc2ccccc12 was read as GRP78 ERSR act -2.3%, D1 PAM -4.8, D1 antag 0.7, TRHR enhancer 4.9, D1 ag 2.1 and TRHR agonist 1.6.
`COc1ccc(N2CCN(CC(=O)Nc3c(C)cc(C)cc3C)CC2)cc1` gave GRP78 ERSR act -2.0%, D1 PAM -3.0, D1 antag -9.3, TRHR enhancer 0.8, D1 ag -0.1 and TRHR agonist -0.9.
`CCOC(=O)c1ccc(Nc2ncnc3c2cnn3-c2cccc(Cl)c2)cc1` gave GRP78 ERSR act 0.3%, D1 PAM -1.6, D1 antag 8.1, TRHR enhancer 0.0, D1 ag -1.6 and TRHR agonist -0.3.
Screening CCCOc1cc(N(CC)CC)ccc1/C=C(/C#N)c1nc2ccc(C)cc2[nH]1 returned GRP78 ERSR act 7.3%, D1 PAM 19.1, D1 antag 5.7, TRHR enhancer 8.7, D1 ag -1.6 and TRHR agonist 32.2*.
